Assay results published in PubChem BioAssay AID1159580 (chemical genetic matrix, 2015).
About 2,000 (36%) of roughly 5,500 compounds were called active. Inconclusive results (about 18%) are left out. Cut-off read from the data, not from the text of the source: active = normalized growth mostly below about 0.91 (no sharp cut-off); inconclusive = no clear call, values can overlap the other calls; inactive = mostly above about 0.92. This is one part of the list.

Assay: chemical genetic growth profiling, strain panel (AID 1159580);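 note: tested at 20 µM; growth read once vehicle control cultures reached saturation at 30 °C; 1 = growth at the plate median or of vehicle wells; lower values mean less growth of the strain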
Details: growth OD
[1] = S. cerevisiae deletion strains, locus YAL013W, strain DEP1, active compounds read low
[2] = S. cerevisiae deletion strains, locus YBR229C, strain ROT2, active compounds read low
[3] = S. cerevisiae deletion strains, locus YCL061C, strain MRC1, active compounds read low
[4] = S. cerevisiae deletion strains, locus YDL101C, strain DUN1, active compounds read low
[5] = S. cerevisiae deletion strains, locus YDL134C, strain PPH21, active compounds read low
[6] = S. cerevisiae deletion strains, locus YDR150W, strain NUM1, active compounds read low
[7] = S. cerevisiae deletion strains, locus YEL061C, strain CIN8, active compounds read low
[8] = S. cerevisiae deletion strains, locus YGR078C, strain PAC10, active compounds read low
[9] = S. cerevisiae deletion strains, locus YHR030C, strain SLT2, active compounds read low
[10] = S. cerevisiae deletion strains, locus YHR087W, strain rtc3, active compounds read low
[11] = S. cerevisiae deletion strains, locus YJL187C, strain SWE1, active compounds read low
[12] = S. cerevisiae deletion strains, locus YJR043C, strain POL32, active compounds read low
[13] = S. cerevisiae deletion strains, locus YJR075W, strain HOC1, active compounds read low
[14] = S. cerevisiae deletion strains, locus YKL190W, strain CNB1, active compounds read low
[15] = S. cerevisiae deletion strains, locus YLR039C, strain RIC1, active compounds read low
[16] = S. cerevisiae deletion strains, locus YLR058C, strain SHM2 (second series), active compounds read low
[17] = S. cerevisiae deletion strains, locus YLR085C, strain ARP6, active compounds read low
[18] = S. cerevisiae deletion strains, locus YLR262C, strain YPT6, active compounds read low
[19] = S. cerevisiae deletion strains, locus YML094W, strain GIM5, active compounds read low
[20] = S. cerevisiae deletion strains, locus YMR219W, strain ESC1, active compounds read low
[21] = S. cerevisiae deletion strains, locus YMR263W, strain SAP30, active compounds read low
[22] = S. cerevisiae deletion strains, locus YNL153C, strain GIM3, active compounds read low
[23] = S. cerevisiae deletion strains, locus YNL298W, strain CLA4 (second series), active compounds read low
[24] = S. cerevisiae deletion strains, locus YNL322C, strain KRE1, active compounds read low
[25] = S. cerevisiae deletion strains, locus YNR030W, strain Alg12, active compounds read low
[26] = S. cerevisiae deletion strains, locus YOL006C, strain TOP1, active compounds read low
[27] = S. cerevisiae deletion strains, locus YPL055C, strain LGE1, active compounds read low
[28] = S. cerevisiae deletion strains, locus YPL241C, strain CIN2, active compounds read low
[29] = S. cerevisiae deletion strains, locus YPR135W, strain CTF4, active compounds read low
[30] = S. cerevisiae deletion strains, locus YMR307W, strain GAS1, active compounds read low
[31] = S. cerevisiae deletion strains, locus YNL128W, strain TEP1, active compounds read low

Measured: normalized growth

N#Cc1cnn(-c2ccccc2)c1-n1cccc1
active: [9] 0.626
inactive: [1] 0.976 | [2] 0.988 | [3] 0.959 | [4] 1.01 | [5] 0.999 | [6] 0.873 | [7] 1.02 | [8] 0.974 | [10] 1.02 | [11] 0.976 | [12] 0.978 | [13] 0.988 | [14] 0.985 | [15] 0.859 | [16] 0.974 | [17] 0.933 | [18] 0.883 | [19] 0.984 | [20] 0.981 | [21] 0.964 | [22] 0.994 | [23] 0.967 | [24] 0.989 | [25] 0.956 | [26] 0.938 | [27] 0.969 | [28] 0.953 | [29] 0.82

O=C(O)c1cnn(-c2ccccc2)c1C(F)(F)F
inactive: [1] 1.01 | [2] 0.988 | [3] 0.995 | [4] 0.998 | [6] 1.02 | [7] 0.996 | [8] 0.99 | [9] 1.01 | [10] 0.98 | [11] 0.993 | [12] 0.992 | [13] 1.02 | [15] 1.03 | [16] 1.01 | [17] 1.05 | [18] 0.955 | [19] 1.02 | [20] 1 | [21] 0.989 | [30] 0.979 | [31] 1.01 | [22] 0.984 | [23] 1.01 | [24] 0.999 | [25] 1.01 | [26] 1.04 | [27] 1.04 | [28] 1.01 | [29] 1

CC1(O)/C=C/C=C(\CO)C2CC(C)(C)C2(O)CC1 (centres undefined)
inactive: [1] 1.02 | S. cerevisiae deletion strains, locus YBR021W, strain FUR4, active compounds read low 1.02 | [2] 1.01 | S. cerevisiae deletion strains, locus YCL029C, strain bik1, active compounds read low 1 | S. cerevisiae deletion strains, locus YDL035C, strain GPR1, active compounds read low 1.01 | S. cerevisiae deletion strains, locus YDL074C, strain BRE1, active compounds read low 1.03 | [4] 1.02 | [5] 1.02 | S. cerevisiae deletion strains, locus YDL185W, strain tfp1, active compounds read low 1 | S. cerevisiae deletion strains, locus YDL192W, strain arf1, active compounds read low 1 | S. cerevisiae deletion strains, locus YDR101C, strain arx1, active compounds read low 0.976 | [6] 1.02 | S. cerevisiae deletion strains, locus YDR162C, strain NBP2, active compounds read low 1.04 | S. cerevisiae deletion strains, locus YDR318W, strain mcm21, active compounds read low 0.993 | S. cerevisiae deletion strains, locus YDR388W, active compounds read low 0.998 | S. cerevisiae deletion strains, locus YDR502C, strain sam2, active compounds read low 1.01 | [7] 1.01 | S. cerevisiae deletion strains, locus YER110C, active compounds read low 0.998 | S. cerevisiae deletion strains, locus YER155C, strain BEM2, active compounds read low 1 | S. cerevisiae deletion strains, locus YER167W, strain BCK2, active compounds read low 1.02 | S. cerevisiae deletion strains, locus YGL078C, strain dbp3, active compounds read low 1 | S. cerevisiae deletion strains, locus YGL086W, strain mad1, active compounds read low 1 | S. cerevisiae deletion strains, locus YGL248W, strain PDE1, active compounds read low 1.01 | [8] 1.02 | S. cerevisiae deletion strains, locus YGR135W, strain pre9, active compounds read low 0.999 | S. cerevisiae deletion strains, locus YGR229C, strain SMI1, active compounds read low 1.02 | S. cerevisiae deletion strains, locus YGR252W, strain gcn5, active compounds read low 0.956 | [9] 1 | S. cerevisiae deletion strains, locus YHR079C, strain IRE1 (second series), active compounds read low 1 | S. cerevisiae deletion strains, locus YHR094C, strain hxt1, active compounds read low 1.01 | S. cerevisiae deletion strains, locus YHR129C, strain ARP1, active compounds read low 1.01 | S. cerevisiae deletion strains, locus YHR200W, strain rpn10, active compounds read low 1 | S. cerevisiae deletion strains, locus YIL066C, strain RNR3, active compounds read low 1.01 | S. cerevisiae deletion strains, locus YIL073C, strain SPO22, active compounds read low 1.02 | S. cerevisiae deletion strains, locus YIL125W, strain kgd1, active compounds read low 0.998 | S. cerevisiae deletion strains, locus YIR030C, strain dcg1, active compounds read low 1.01 | S. cerevisiae deletion strains, locus YJL095W, strain BCK1, active compounds read low 1 | S. cerevisiae deletion strains, locus YJL134W, strain LCB3, active compounds read low 1.01 | S. cerevisiae deletion strains, locus YJL168C, strain set2, active compounds read low 1 | S. cerevisiae deletion strains, locus YJL187C, strain SWE1 (second series), active compounds read low 1.02 | [12] 0.995 | [13] 1.01 | S. cerevisiae deletion strains, locus YKL009W, strain mrt4, active compounds read low 0.991 | S. cerevisiae deletion strains, locus YKL068W, active compounds read low 1.01 | S. cerevisiae deletion strains, locus YKL085W, strain MDH1 (second series), active compounds read low 1.02 | S. cerevisiae deletion strains, locus YKL085W, strain MDH1, active compounds read low 1.02 | [14] 1.01 | S. cerevisiae deletion strains, locus YKR001C, strain vps1, active compounds read low 1 | [15] 0.977 | S. cerevisiae deletion strains, locus YLR058C, strain SHM2, active compounds read low 1.01 | S. cerevisiae deletion strains, locus YLR102C, strain apc9, active compounds read low 1 | [18] 1.05 | S. cerevisiae deletion strains, locus YLR268W, strain sec22, active compounds read low 0.986 | S. cerevisiae deletion strains, locus YLR330W, strain CHS5, active compounds read low 1.01 | S. cerevisiae deletion strains, locus YLR342W, strain FKS1 (second series), active compounds read low 1.02 | S. cerevisiae deletion strains, locus YLR371W, strain rom2, active compounds read low 1 | S. cerevisiae deletion strains, locus YLR418C, strain cdc73, active compounds read low 0.989 | S. cerevisiae deletion strains, locus YML016C, strain PPZ1, active compounds read low 1.01 | S. cerevisiae deletion strains, locus YML032C, strain rad52, active compounds read low 0.979 | S. cerevisiae deletion strains, locus YML124C, strain tub3, active compounds read low 1 | S. cerevisiae deletion strains, locus YMR078C, strain ctf18, active compounds read low 1.01 | S. cerevisiae deletion strains, locus YMR223W, strain ubp8, active compounds read low 0.994 | [21] 1.02 | [30] 1.02 | S. cerevisiae deletion strains, locus YNL067W, strain RPL9B, active compounds read low 1.01 | [31] 1.03 | [22] 1.02 | S. cerevisiae deletion strains, locus YNL233W, strain BNI4, active compounds read low 1.02 | S. cerevisiae deletion strains, locus YNL250W, strain rad50, active compounds read low 1.02 | S. cerevisiae deletion strains, locus YNL271C, strain bni1, active compounds read low 0.995 | S. cerevisiae deletion strains, locus YNL298W, strain CLA4, active compounds read low 0.993 | S. cerevisiae deletion strains, locus YNL307C, strain MCK1, active compounds read low 0.997 | [24] 1.02 | S. cerevisiae deletion strains, locus YNR052C, strain pop2, active compounds read low 0.998 | [26] 1.06 | S. cerevisiae deletion strains, locus YOL012C, strain htz1 0.828 | S. cerevisiae deletion strains, locus YOL147C, strain pex11, active compounds read low 1.01 | S. cerevisiae deletion strains, locus YOR061W, strain CKA2, active compounds read low 1.02 | S. cerevisiae deletion strains, locus YOR069W, strain VPS5, active compounds read low 1.01 | S. cerevisiae deletion strains, locus YOR136W, strain idh2, active compounds read low 0.997 | S. cerevisiae deletion strains, locus YOR144C, strain elg1, active compounds read low 0.999 | S. cerevisiae deletion strains, locus YOR184W, strain ser1, active compounds read low 0.994 | S. cerevisiae deletion strains, locus YOR316C, strain cot1, active compounds read low 1 | [27] 1.05 | [28] 1.02 | S. cerevisiae deletion strains, locus YPR119W, strain clb2, active compounds read low 0.992 | S. cerevisiae deletion strains, locus YPR141C, strain kar3, active compounds read low 1 | S. cerevisiae deletion strains, locus YPR163C, strain tif3, active compounds read low 1 | S. cerevisiae deletion strains, locus YPR167C, strain met16, active compounds read low 1.01 | S. cerevisiae deletion strains, strain wtn01, active compounds read low 0.995 | S. cerevisiae strains, strain wild type, active compounds read low 1.01
